Reference: PubChem BioAssay (NCI)
Compounds without any hit were thinned out: in the full panel of roughly 83,000, 20% have a hit.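 Single-concentration screen, 48 h exposure, 96-well plates. Endpoint: percent growth. Below 10 = active.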 Unmarked numbers belong to inactive results. Calls of active or inactive are those of the source.

These compounds were tested on HS 578T breast (assay: NCI-60 one-dose screen, 48 h (100 = growth as untreated, 0 = no growth, -100 = all killed)). Settings: 10 µM unless noted.
Experimental: Growth inhibition of the HS 578T human tumor cell line is measured as a screen for anti-cancer activity. Cells are grown in 96 well plates and exposed to the test compound for 48 hours. Compounds are tested at a single concentration, which is 10^-5 M for most compounds. The reported endpoint is percent growth (GI% or GIPRCNT), where numbers from 0 - 100% represent growth inhibition, and numbers from -100% - 0 represent cell death. For example, a value of 40 represents 60% growth inhibition. A value of 0 means no net growth occurred over the course of the experiment. A value of -40 indicates 40% of cells at the beginning of the experiment died by the end of the experiment. A value of -100 means all cells are dead at the end of the experiment.
NCI-60 Human Tumor Cell Lines Screen was performed using the standard one-dose NCI protocol, which is described in more detail at https://dtp.cancer.gov/discovery_development/nci-60/default.htm.
Compounds with GIPRCNT values below 10 were considered active. Activity score was based on GIPRCNT using the following formula: […]
Score is 0 for GIPRCNT values of 100 or above, 50 for GIPRCNT values of 0, and 100 for GIPRCNT values of -100.
In the case of `CCOC(=O)c1cc(CC)sc1NC(=O)CC(C)=O`, the growth is reported as 49.9%. Compound `CC1C(c2ccccc2)OCCN1C(=S)Nc1ccc(S(=O)(=O)N2CCCCC2)cc1` (stereo not given) has a growth of 85.8%. In the case of `OCCOSCCO`, the growth is reported as 115%. In the case of `COc1cc([C@@H]2c3cc4c(cc3[C@H](OC3OC5COC(c6ccccc6)OC5C(O)C3O)[C@H]3COC(=O)[C@H]23)OCO4)cc(OC)c1OC` (stereo not given in full), the growth is reported as -30% (active). `Nc1nc2ncc(CNc3ccc(C(=O)NC(CCC(=O)NC(CCC(=O)NC(CCC(=O)NC(CCC(=O)NC(CCC(=O)O)C(=O)O)C(=O)O)C(=O)O)C(=O)O)C(=O)O)cc3)nc2c(=O)[nH]1` (stereo not given) showed a growth of 90.1%. `c1csc(-c2[nH]nc3c2CCc2ccccc2-3)c1` was tested, and the growth was 90%. Work on `CC(C)c1ccc(C(=O)OC2CCCC2)cc1` yielded a growth of 101%. Compound `CCCCCCCCCCCC(=O)OC(C)C(=O)NCCCC` (stereo not given) has a growth of 101%. `CN(C)CCSC1=Nc2ccc(Cl)cc2C(c2ccccc2Cl)N(C)C1` (stereo not given) was tested, and the growth was 24.2%. `CCCC[n+]1c(/C=C\c2c(OC)cc(OC)cc2OC)ccc2ccccc21` gave a growth of 16.4%. In the case of `COc1ccc(/C=C2/C(=O)ON=C2C)cc1`, the growth is reported as 102%. With `COc1cc(/C=C/C(=O)CC(=O)/C=C/c2ccc(O)c(OC)c2)ccc1O` the growth was 55.6%. With `COc1cc(/C=C/c2ccnc3ccccc23)cc(OC)c1OC` the growth was 24.4%. Compound `CCCCC(C=O)(C=C=C(C)C)CC` (stereo not given) has a growth of 112%. For `O=C(c1ccccc1)c1ccc(O)c2ncccc12`, the growth was 52.7%. Compound `COc1cc(NCc2ccc3nc(N)nc(N)c3c2C)cc(OC)c1OC` (tested in a mixture with another compound) has a growth of 44.1%. For `CCCCCCCCCCCCCCCc1ccc(C(=O)C[n+]2ccccc2)cc1`, the growth was -37.3% (active). For `CN=C(N)N/N=C(\C)c1ccc2c(c1)Cc1ccccc1-2`, the growth was -19.1% (active). For `CC1=CC(=O)C=CC1(C)C(Cl)(Cl)Cl` (stereo not given), the growth was 93.1%. In the case of `COc1cc2c(c(OC)c1OC)-c1ccc(NCc3ccccc3)c(=O)cc1[C@@H](NC(C)=O)CC2`, the growth is reported as 17.3%. With `O=C(CBr)c1ccc(OC(=O)c2ccccc2)cc1` the growth was 108%. In the case of `CCCCCC/C=C1\CCC(CN2CCCC2)C1=O` (stereo not given), the growth is reported as 96.3%. `CCCCCCCCCCCCCCCCCC1=NCCCN1CCO` was tested, and the growth was 101%. Work on `CC(C)(C)CC(C)(C)c1ccc(OCCOCCSC(=N)N)cc1` yielded a growth of 33.9%. `CCOc1ccc(C(C[N+](=O)[O-])Sc2ccccc2N)cc1` (stereo not given) was tested, and the growth was 43.6%. `O=[N+]([O-])c1ccc(Oc2ccccc2Cl)c([N+](=O)[O-])c1` showed a growth of 77.7%. `Cc1cc(=O)oc2cc(O)cc(O)c12` was tested, and the growth was 106%. In the case of `CCCCCCCCCCCCSC(=N)N`, the growth is reported as 92.1%. In the case of `Clc1ccccc1C(c1ccccc1)(c1ccccc1)n1ccnc1`, the growth is reported as 58.2%. Work on `C[n+]1ccccc1C[n+]1ccccc1` yielded a growth of 121%. Compound `CCC(C)(O)Cc1ccc(Cl)cc1` (stereo not given) has a growth of 108%. `CCCCCCCCCCCCCCCC[N+]1(C)CCCC1c1cccnc1` (stereo not given) showed a growth of 80.2%. Work on `COC(=O)C(=[N+]=[N-])C(=O)c1ccc([N+](=O)[O-])o1` yielded a growth of 90.3%. In the case of `CN(C)CCN(C)CC(C)(C)C(=O)/C=C/c1ccc(Cl)c(Cl)c1`, the growth is reported as -39.5% [100 µM] (active). Work on `CCOC(=O)NC(/C=C/c1ccccc1)NC(=O)OCC` yielded a growth of 103%. `CCSc1nc2ccccc2o1` showed a growth of 102%. `Cc1cc(C(=O)c2ccc(Cl)cc2)ccc1O` showed a growth of 116%. `Cc1ccc2c(c1)sc(-c1ccc(N(C)C)cc1)[n+]2C` showed a growth of 20.3%. `COC1=CC(=O)c2c(O)c3c(c(O)c2C1=O)CC(C)(O)OC3` (stereo not given) was tested, and the growth was 67.2%. `O=C1C=CC(=O)N1c1ccc(O)cc1` was tested, and the growth was 118%.
